Results as given in article PMC5540273 (PLoS ONE, 2017).

The compounds below were run on PHKG2. Conditions: concentration: 1 μM, replicates: in singlicate; n = 1.
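Note: KINOMEscan kinase panel screen.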

SMILES	%Inh [%]
c1ccc(-c2n[nH]cc2-c2ccnc3ccccc23)nc1 [GW271431]	0
CN1c2ccc(CNc3ccc(F)cc3)cc2-c2c(cnn2C)S1(=O)=O	0
CC(C)(C)n1cnc2c(N)ncnc21 [SKF-97359]	24
Cc1nnc(-c2ccc3occ(-c4ccc(C(C)O)cc4)c3c2)o1 (stereo not drawn)	16
Cc1nnc(-c2ccc3ncc(-c4ccc(S(C)=O)cc4)n3c2)o1 (stereo not drawn)	0
Nc1nccc(-c2c(-c3ccc(F)cc3)ncn2C2CCN(CC(F)(F)F)CC2)n1 [SB-236560]	0
O=c1cc(N2CCOCC2)nc2n(Cc3cccc(Cl)c3Cl)c(C3CC3)nn12 [GSK2358994]	0
O=C(NCCCN1CCOCC1)c1cccc(Nc2nccc(Nc3ccc(Oc4ccccc4)cc3)n2)c1 [GW663929]	14
CSc1ccc(-c2cc3ncnc(SCC(=O)O)c3s2)cc1	0
CN(C(=O)c1ccc(-c2cc(-c3c[nH]nc3-c3ccccn3)ccn2)cc1)C1CCOCC1 [GW810083]	12
CCc1ccnc(/C=C/c2n[nH]c3cc(Sc4ccccc4C(=O)NC)ccc23)c1	6

What follows are compounds tested on PIK3C2B. Conditions: concentration: 1 μM, replicates: in singlicate; n = 1.

SMILES	%Inh [%]
Cc1cccc(-c2nc(Nc3ccc4ncsc4c3)c3ccccc3n2)n1 [GW867588]	0
CCc1nc(-c2cccc(C)c2)c(-c2ccnc(NCc3ccccc3)c2)s1	0
COc1cc2ncn(-c3cc(OCc4sccc4Cl)c(C(N)=O)s3)c2cc1OC [GSK448459]	15
Cc1c2ccc(N(C)c3ccnc(Nc4cccc(S(N)(=O)=O)c4)n3)cc2nn1Cc1ccccc1.Cl.Cl [GW787226]	5
Nc1nc(-c2ccc3c(N)n[nH]c3c2)cc(N2CCCC2)n1 [GSK2227430]	0
COCCNC(=O)c1ccc(-c2cc(C(=O)NC3CC3)cc(F)c2C)cc1 [GW868318]	0
COc1ccc(Nc2nccc(N3CCC(NC(=O)Nc4cc(C)ccc4C)C3)n2)cc1 (stereo not drawn) [GSK1379741]	0
COc1ccc(CNC(=O)NC2CCN(c3ccnc(Nc4ccc(OC)cc4)n3)C2)cc1 (stereo not drawn) [GSK1379727]	0
COc1ccc(Nc2ncc(C#N)c(Nc3ccccc3C(N)=O)n2)cc1N1CCN(C)CC1.Cl [GSK1558669]	0
O=c1cc(N2CCOCC2)nc2n(Cc3cccc(C(F)(F)F)c3)ccn12 [GSK2297543]	0
NS(=O)(=O)c1cccc(-c2ccc3nccc(-c4cccc(S(N)(=O)=O)c4)c3c2)c1 [GW867253]	58
c1ccc(-c2cc(-c3c[nH]nc3-c3ccccn3)ccn2)cc1 [GW576604]	0
Cc1nnc(-c2ccc(C)c(-c3ccc(C(=O)Nc4ccc(NS(C)(=O)=O)cc4)cc3)c2)o1 [GW702865]	0
N#Cc1ccc(-c2cc(-c3c[nH]nc3-c3ccccn3)ccn2)cc1 [GW693028]	0
NS(=O)(=O)CCc1cccc(Nc2nccc(-c3c(-c4cccc(NC(=O)c5c(F)cccc5F)c4)nn4ccccc34)n2)c1 [GSK336735]	0
Cc1ccc(C(=O)NCC(N)=O)cc1-n1c(C)cc(OCc2ccc(F)cc2F)c(Br)c1=O	0
O=C1Cc2cc(Nc3nc(NCc4cccc(S(=O)(=O)C(F)(F)F)c4)ncc3C(F)(F)F)ccc2N1	0
Cl.Cl.Cl.Fc1ccc(-c2ncn(C3CCNCC3)c2-c2ccnc(Nc3ccccc3)n2)cc1 [SB-238039]	0
O=c1cc(N2CCOCC2)nc2n(Cc3cccc4ccccc34)ccn12 [GSK2333389]	0
Fc1ccc(-c2ncn(CCCN3CCOCC3)c2-c2cccnc2)cc1 [SB-211743]	0
Cc1cccc(Cn2ccn3c(=O)cc(N4CCOCC4)nc23)c1 [GSK2297542]	4
COc1ccc(Nc2nccc(N3CCC(NC(=O)Nc4cccc(C(C)=O)c4)C3)n2)cc1 (stereo not drawn) [GSK1379731]	0
Cc1ccc(NC(=O)c2ccnc(N3CCN(C)CC3)c2)cc1-c1ccc(C(=O)NCC2CC2)cc1 [GW775604]	0
O=C(c1ccc(-c2cc(-c3c[nH]nc3-c3ccccn3)ccn2)cc1)N1CCOCC1 [GW812171]	0
COC(=O)Nc1nc2cc(Oc3ccc(NC(=O)Nc4cc(F)ccc4F)cc3)ccc2[nH]1.Cl [GW701424]	0
